Screening data deposited in PubChem by National Center for Advancing Translational Sciences (NCATS).
L3MBTL1 block: qHTS Assay for the Inhibitors of L3MBTL1 | Lethal(3)malignant brain tumor-like protein 1 (Homo sapiens), Q9Y468 | AlphaScreen L3MBTL1–H3K9me1 peptide binding | Potency, µM (highest dose often 57.1 µM), without a hit: at the highest dose activity, negative = inhibition, hits mostly inhibitors | 0.66% of 230,000 active | AID 485360, 2010; note: % is set by controls: 0 for no effect and ±100 for the full control effect; nearly all actives have a fitted effect of over 60% in size
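L3MBTL1 50 nM + b-AHA-H3(1-15)K9me1 75 nM, 30 min RT; compound added, 30 min RT; streptavidin donor/Ni-chelate acceptor beads 10 ug/mL each final, 30 min RT dark; AlphaScreen read.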
JMJD2A Tudor inh: qHTS Assay for Inhibitors of JMJD2A-Tudor Domain; AlphaScreen JMJD2A-Tudor / H3K4me3 peptide binding; Potency, µM (highest dose often 114 µM), without a hit: at the highest dose activity change, negative = inhibition, hits mostly inhibitors; 4.4% of 390,000 active; note: % is set by controls: 0 for no effect and ±100 for the full control effect; nearly all actives have a fitted effect of over 50% in size
BAZ2B inh: qHTS Assay for Inhibitors of BAZ2B; AlphaScreen BAZ2B-H3K14Ac peptide displacement; Bromodomain adjacent to zinc finger domain protein 2B (Homo sapiens), Q9UIF8; 4.4% of 360,000 active; AID 504333, 2011; Potency, µM (series often up to 114 µM), for the others: at the top dose activity change, negative = inhibition, actives largely listed as inhibitors; note: % is set by controls: 0 for no effect and ±100 for the full control effect; nearly all actives have a fitted effect of over 60% in size
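In this displacement format the biotinylated H3(5-23) peptide acetylated at Lys14 serves as ligand at 50 nM, with BAZ2B at 50 nM in PBS pH 7.4 containing 0.01% Tween-20. Donor and acceptor beads are 10 ug/mL final.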
G9a inh: qHTS Assay for Inhibitors of Histone Lysine Methyltransferase G9a; G9a H3K9 monomethylation, AlphaScreen, 2 h; 8.8% of 350,000 active; Potency, µM (top dose mostly 102 µM), for inactives: top-dose activity, negative = inhibition, actives largely listed as inhibitors; Histone-lysine N-methyltransferase EHMT2 (Homo sapiens), Q96KQ7; note: % is set by controls: 0 for no effect and ±100 for the full control effect; nearly all actives have a fitted effect of over 75% in size
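Enzyme 20 nM + cpd, 15 min RT; add b-H3K9 pep 500 nM / SAM 20 uM; 2 h RT; anti-H3K9me1 Ab 0.5 ug/mL + SA donor / anti-rabbit acceptor beads 20 ug/mL each, 10 min; AlphaScreen read.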
GLS inh: qHTS for Inhibitors of Glutaminase (GLS); 0.21% of 410,000 active; Potency, µM (highest dose often 45.5 µM), inactives show at the highest dose activity change, negative = inhibition, hits mostly inhibitors; GLS enzymatic activity, qHTS titration; note: % is set by controls: 0 for no effect and ±100 for the full control effect
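Assay buffer: 45 mM KH2PO4 pH 8.2, 0.02% Tween-20. hKGA acts on L-glutamine (1 mM solution added); product glutamate is reported by an oxidase/peroxidase Amplex Red coupling, with fluorescence taken at baseline and 30 min.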
HP1b chromo inh: HTS for Inhibitors of HP1-beta Chromodomain Interactions with Methylated Histone Tails. Chromobox protein homolog 1 (Homo sapiens), P83916. AlphaScreen HP1-beta / biotin-H3K9me3 peptide binding. Potency, µM (doses to about 114 µM), without a hit: at the highest dose activity change, negative = inhibition, usual class: inhibitors. 0.56% of 390,000 active; note: nearly all actives have a fitted effect of over 70% in size
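Compound inhibition of the preformed complex between 50 nM HP1-beta and 50 nM biotinylated H3K9me3 peptide was read by AlphaScreen. Buffer was PBS pH 7.4 with 0.01% Tween-20. Incubations ran 30 min at room temperature, with 10 ug/mL donor/acceptor beads.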
The depositor's hits bear a star; ? = inconclusive; · = no result shown; [ ] = another dose, or the depositor's remark. Hits are enriched below; roughly 10% of the tested compounds scored in any of these assays. Calls come from the whole dose curve; as a rule, active = well fitted curve in the direction sought with a large enough effect; inconclusive = small, poorly fitted or top-dose-only effect, or another doubt; inactive = no such curve, though single readings can be large; an effect the other way counts as inactive or inconclusive. Potency is the fitted concentration of half-maximal effect.

SMILES | L3MBTL1 block | JMJD2A Tudor inh | BAZ2B inh | G9a inh | GLS inh | HP1b chromo inh
COc1ccc(C(=O)Nc2ccc(N3CCCC3)cc2)cc1Br | -5.9% | ? | 0.2% | 39.8µM* | -5.7% | 11.6%
CC(C)(C)c1ccccc1NC(=O)CN1C(=O)NC(Cc2ccccc2)C1=O (stereo not given) | 35.0% | -9.6% | 70.8µM* | -4.2%[0.501 µM] | -0.6% | 19.6%
O=C(Nc1cccc(Cl)c1)C1CCN(S(=O)(=O)Cc2ccccc2)CC1 | · | -17.9% | 0.9% | -8.9%[59 µM] | -3.8% | 5.1%
CCCCCCCCCCCCCCCCCC(=O)[O][Al] | · | · | · | · | -2.9% | ·
COc1ccc(CNC(=O)c2ccc3c(c2)N(Cc2cccc(Cl)c2)C(=O)c2ccccc2S3)c(OC)c1 | · | -5.2% | 0.0% | -28.6%[59 µM] | 6.8% | 26.5%
Cc1c(N2C(=O)/C(=C3/C(=O)N(C)c4ccccc43)SC2=S)c(=O)n(-c2ccccc2)n1C | 9.9% | -4.5% | 3.5% | ? | 1.9% | 25.0%
CCOC(=O)C1CCN(Cc2coc3c(Cl)cc(Cl)cc3c2=O)CC1 | 5.5% | 20µM* | ? | 11.2µM* | 2.8% | -7.2%
CCOC(=O)c1c(C)n(C)c2cc([N+](=O)[O-])c(O)c([N+](=O)[O-])c12 | -12.2% | ? | ? | -44.9% | 8.3% | -15.6%
CCCCCOc1ccc(Cn2c(=O)oc3ccccc32)cc1 | · | 9.4% | 5.6% | 23.9%[59 µM] | -5.6% | 34.6%
Cc1ccc(-c2nc3cc(C(C)C)ccc3o2)cc1NC(=O)c1cccs1 | · | 0.4% | -16.1% | -2.1%[59 µM] | -2.8% | 30.3%
CN(C)CCN(C(=O)c1ccc(S(=O)(=O)N(C)c2ccccc2)cc1)c1nc2cc3c(cc2s1)OCO3 | · | ? | 39.8µM* | 35.5µM* | -10.1% | -14.3%
O=C1/C(=C/c2cccnc2)SC(=S)N1C1CCS(=O)(=O)C1 (stereo not given) | 17.4% | -12.1% | -24.3% | ? | 0.1% | 18.3%
CCOC(=O)N1CCN(CCC(=O)c2ccc(OC)cc2)CC1 | · | -15.0% | 13.0% | 10µM* | -0.3% | 44.9%
O=C(NNC(=O)c1cccs1)c1cccnc1 | · | -6.8% | 3.0% | -6.9%[59 µM] | 14.5% | 20.4%
N=c1ncn(Cc2ccccc2)c2nc(SCCOc3ccccc3)[nH]c12 | 5.2% | -0.7% | -3.8% | 79.4µM* | -6.0% | 29.6%
CC(=O)Nc1nonc1-c1nnc(SCc2ccccc2Cl)n1C | · | -9.3% | 5.4% | 7.3%[59 µM] | 2.6% | 20.2%
Cc1ccccc1CCNC(=O)c1ccc2c(c1)nc1n2CCCCC1 | · | 2.6% | ? | -0.2%[59 µM] | 6.3% | 23.5%[57 µM]
Cc1nc2nc(SCC(=O)O)nn2c(C)c1Cc1ccccc1Cl | · | 6.8% | 7.6% | 28.2µM* | 2.8% | 38.1%
COc1ccc(N2CCN(C(=O)CN(c3ccccc3)S(=O)(=O)c3ccc(OC)cc3)CC2)cc1 | · | 56.2µM* | ? | 10µM* | · | ?
CCOc1cc(-c2nc3c(c(CC)nn3-c3ccccc3)c3cc(OC)c(OC)cc23)ccc1O | · | 3.9% | 0.3% | 37.0%[59 µM] | -15.7% | 24.9%
O=C(NC[C@@H]1CCCCN1)c1cc(OCC(F)(F)F)ccc1OCC(F)(F)F | · | · | · | 20.8%[21.5 µM] | · | ·
CCn1c(=O)c([N+](=O)[O-])c(N2CCSCC2)c2ccccc21 | -2.8% | -34.5% | ? | · | -0.7% | -14.6%
Cc1[nH]n(-c2ccccc2)c(=O)c1/C=N/Nc1nncc(-c2ccccc2)n1 | 25.1µM* | 3.55µM* | 4.47µM* | 20µM* | ? | -9.4%
O=C(Nc1nnc(Cc2ccc(Cl)cc2)s1)C1CCCO1 (stereo not given) | -1.8% | 1.4% | -21.6% | 28.2µM* | -2.9% | -12.2%
Cc1cccc(CNC(=O)c2ccc(N3Cc4ccccc4Oc4ncccc43)s2)c1 | · | 8.8% | 5.2% | -5.3%[59 µM] | 2.0% | 31.0%
CN(C(=O)c1cc2c(s1)-c1ccc(Cl)cc1SC2)c1cccc(C(F)(F)F)c1 | · | 12.8% | 9.4% | 0.2%[59 µM] | 2.7% | 68.5%
